Data taken from publication PMC4336329 (PLoS ONE, 2015).
Hit rate of the full screen: of about 310,000 compounds, about 14,000 (4.5%) showed an effect of 50% or more. The effect is printed as a negative number. The sample holds strong results, similar compounds and a random draw of the others, so the mix is not that of the screen.

Target: human ether-à-go-go-related gene (hERG) potassium channel (human, UniProt Q12809)
Test: primary screen, population patch clamp on CHO cells stably expressing hERG; higher = less effect of the substance
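Note: peak tail current of the secondary pulse compared with the same well before compound.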

Sequence of human ether-à-go-go-related gene (hERG) potassium channel (Q12809 whole entry, looked up): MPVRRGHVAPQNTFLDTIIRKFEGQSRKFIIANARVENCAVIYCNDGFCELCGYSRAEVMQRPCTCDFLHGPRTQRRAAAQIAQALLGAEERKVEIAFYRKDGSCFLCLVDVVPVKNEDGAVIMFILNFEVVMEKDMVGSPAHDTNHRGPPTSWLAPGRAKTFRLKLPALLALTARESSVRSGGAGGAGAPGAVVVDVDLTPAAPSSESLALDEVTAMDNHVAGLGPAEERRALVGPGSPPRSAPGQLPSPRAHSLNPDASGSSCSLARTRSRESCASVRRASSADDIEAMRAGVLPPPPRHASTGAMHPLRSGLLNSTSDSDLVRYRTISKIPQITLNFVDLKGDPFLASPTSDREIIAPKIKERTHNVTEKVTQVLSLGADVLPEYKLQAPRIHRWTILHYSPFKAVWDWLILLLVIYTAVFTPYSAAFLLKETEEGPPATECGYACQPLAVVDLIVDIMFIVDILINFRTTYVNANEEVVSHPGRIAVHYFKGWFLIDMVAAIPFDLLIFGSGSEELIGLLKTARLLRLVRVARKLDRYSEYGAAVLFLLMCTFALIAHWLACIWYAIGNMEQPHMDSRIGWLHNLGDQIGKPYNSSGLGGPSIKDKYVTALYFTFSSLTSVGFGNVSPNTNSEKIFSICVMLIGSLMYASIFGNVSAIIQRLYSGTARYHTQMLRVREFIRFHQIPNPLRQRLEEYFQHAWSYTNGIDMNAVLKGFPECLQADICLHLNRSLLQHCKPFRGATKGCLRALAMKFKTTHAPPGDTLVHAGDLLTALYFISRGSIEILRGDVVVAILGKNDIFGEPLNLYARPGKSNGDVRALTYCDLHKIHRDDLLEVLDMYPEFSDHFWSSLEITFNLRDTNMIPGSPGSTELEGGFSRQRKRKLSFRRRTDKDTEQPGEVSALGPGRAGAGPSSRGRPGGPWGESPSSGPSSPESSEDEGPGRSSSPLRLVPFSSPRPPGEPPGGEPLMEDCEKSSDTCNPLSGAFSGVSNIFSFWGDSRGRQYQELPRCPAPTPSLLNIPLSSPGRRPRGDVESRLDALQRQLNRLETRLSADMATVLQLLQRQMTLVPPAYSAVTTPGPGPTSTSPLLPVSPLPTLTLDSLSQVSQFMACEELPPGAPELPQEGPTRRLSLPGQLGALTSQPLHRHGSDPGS

Point of comparison: `CCn1cc(/C=C(\NC(=O)c2ccccc2F)C(=O)NCCCn2ccnc2)c2ccccc21`, “hERG current change (%, negative = inhibition) at 10uM” value -69%. Against it:
- CCn1cc(/C=C(\NC(=O)c2ccccc2OC)C(=O)NCCCn2ccnc2)c2ccccc21 — higher, -19.2%
- COc1ccccc1C(=O)N/C(=C\c1ccc(Br)cc1)C(=O)NCCCO — higher, -34.3%
- COc1ccccc1C(=O)N/C(=C\c1cn(C)c2ccccc12)C(=O)NCCCn1ccnc1 — higher, 3.22%
- Cn1cc(/C=C(\NC(=O)c2ccccc2Cl)C(=O)NCCCn2ccnc2)c2ccccc21 — higher, 8.3%
- O=C(NCCCn1ccnc1)/C(=C\c1cccnc1)NC(=O)c1ccccc1Br — higher, 5.24%
- O=C(NCCCn1ccnc1)/C(=C\c1ccc(Br)cc1)NC(=O)c1ccccc1F — lower, -74.3%
- COc1ccccc1C(=O)N/C(=C/c1ccc(Br)cc1)C(=O)NCCCn1ccnc1 — lower, -87%
- COc1ccccc1C(=O)N/C(=C/c1ccc(Br)cc1)C(=O)NCC(=O)O — higher, -8.44%
- C=CCNC(=O)/C(=C\c1ccc(Br)cc1)NC(=O)c1ccccc1OC — higher, -51.8%
- C=CCNC(=O)/C(=C/c1ccc(Br)cc1)NC(=O)c1ccccc1OC — higher, -45.9%
- O=C(NCCCn1ccnc1)/C(=C\c1cccnc1)NC(=O)c1ccccc1F — higher, -17.7%
- COC(=O)c1cnn(-c2ccc(Cl)cc2)c1/C=N/NC(N)=S — higher, 7.44%
- O=C(Nc1cccc(-c2csc(Nc3cccc(C(F)(F)F)c3)n2)c1)c1cc([N+](=O)[O-])cc(C(F)(F)F)c1 — higher, 5.05%
- CC(C)Oc1ccc(CNCCC2(C(C)C)CCOC(C)(C)C2)cc1 (stereo not shown) — higher, -45.4%
- COc1ccc(NC(=O)Nc2ncn(Cc3cccc(C(F)(F)F)c3)n2)cc1OC — higher, -32.5%
- NC(=O)C(c1ccccc1)c1ccc(C(=O)c2ccccc2)cc1 (stereo not shown) — higher, 3.08%
- CC(C)N1CCC(N2CCN(CC#Cc3ccccc3)CC2CCO)CC1 (stereo not shown) — higher, 0.615%
- CCc1ccc(N2CC(O)=C(c3nc4ccccc4c(=O)[nH]3)C2=N)cc1 — higher, 2.98%
- CCOc1ccc(Nc2oc(Cc3ccccc3)nc2C#N)cc1 — higher, -1.96%
- CCCCOc1cc(CC2CNC(=O)N2)ccc1OC (stereo not shown) — higher, -2.83%
- COc1ccccc1NC(=O)Cn1c(=O)oc2cc(S(=O)(=O)N3CCCC3)ccc21 — higher, 16.6%
